From PubChem BioAssay (Tox21) come the findings set out here.

Each structure is given as a SMILES string. Unmarked numbers belong to inactive results. Results filed as inconclusive are left out. Calls of active or inactive are those of the source. Unless noted, calls follow the shape of the dose curve; as a rule, active = well fitted curve in the direction sought with a large enough effect in the repeat runs; inconclusive = weak or mixed curves; inactive = no such curve, though single readings can be large; an effect the other way counts as inactive or inconclusive.

Assay [1] has as its target Progesterone receptor (Homo sapiens) (UniProt P06401). The assay can be described thus: qHTS assay to identify small molecule agonists of the progesterone receptor (PR) signaling pathway (AID 1346784; calls by dose curve; also: nearly all actives have a fitted effect of over 30% in size). Put shortly:
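Compounds were tested for PR agonism in HEK 293T cells bearing a beta-lactamase gene under UAS control. Treatment lasted 16 hr at 37C; signal came from fluorescence of a FRET substrate.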

The target is the same in assay [2]. The assay can be described thus: qHTS assay to identify small molecule antagonists of the progesterone receptor (PR) signaling pathway (AID 1346795; active = well fitted inhibition curve with a large enough effect in the signal ratio in the repeat runs, not every such curve was filed as active; the % refers to the signal ratio; also: potency is read from the fitted curve at half-maximal effect). Put shortly:
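In HEK293T cells bearing the PR-UAS-bla reporter, compound effects on promegestone-driven (1 nM) beta-lactamase expression are assessed after 16 hr using a fluorescent FRET substrate incubated 2 hr at room temperature.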

Assay [3] in a line: qHTS assay to identify small molecule antagonists of the progesterone receptor (PR) signaling pathway - cell viability counter screen (AID 1346798). Also: nearly all actives have a fitted effect of over 50% in size. Also: potency is read from the fitted curve at half-maximal effect. Put shortly: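 Following a 4 hr attachment, PR-UAS-bla HEK293T cells in charcoal-stripped FBS medium were exposed to compounds with R5020 for 16 hr; CellTiter-Glo was added and luminescence read after 30 min at room temperature.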

Assay [4] is described as follows: qHTS assay to identify small molecule agonists of the progesterone receptor (PR) signaling pathway - cell viability counter screen (AID 1346799; calls by dose curve; also: nearly all actives have a fitted effect of over 45% in size). Put shortly:
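Here, 3,000 PR-UAS-bla HEK293T cells per well were treated with compounds for 16 hr after a 6 hr preincubation at 37C and 5% CO2; cell viability is the CellTiter-Glo luminescence signal.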

Assay [5] can be described thus: qHTS assay to identify small molecule antagonists of the TGF-beta/Smad signaling pathway - cell viability counter screen (AID 1346824). Also: nearly all actives have a fitted effect of over 50% in size. Put shortly: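 Cytotoxicity counter-screen run in the same wells as the beta-lactamase Smad reporter read: CellTiter-Glo luminescence after 30 min at room temperature. HEK 293T SBE-bla cells had 5 hr compound exposure at 37 C with TGF-beta1 (0.25 ng/mL stock).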

Assay [6] in a line: qHTS assay to identify small molecule agonists of the TGF-beta/Smad signaling pathway - cell viability counter screen (AID 1346829). Also: top concentration of the series differs between compounds; nearly all actives have a fitted effect of over 45% in size. Put shortly: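 CellTiter-Glo luminescence readout; SBE-bla HEK 293T cells, overnight plating, compound 5 hr at 37 C/5% CO2, then bla substrate 2 hr RT, then CellTiter-Glo 30 min RT.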
Assay [7] is described as follows: qHTS assay to identify small molecule agonists of the TGF-beta/Smad signaling pathway (AID 1346859; active = well fitted activation curve with a large enough effect in the signal ratio in the repeat runs, not every such curve was filed as active; the % refers to the signal ratio; also: series mostly up to about 77 µM). Put shortly:
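Each well held 4,000 SBE-bla HEK 293T cells incubated overnight before compound addition; 5 hr later the cleavable FRET substrate went on for 2 hr at room temperature, and fluorescence was read at two emissions.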

In assay [8] the target is Thyrotropin-releasing hormone receptor (Homo sapiens) (UniProt P34981). As to the kind of experiment: qHTS assay to identify small molecule antagonists of the thyrotropin-releasing hormone receptor (TRHR) signaling pathway (AID 1346877; active = well fitted inhibition curve with a large enough effect in the repeat runs, not every such curve was filed as active; also: series mostly up to about 51 µM). Put shortly: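 In this cell-based calcium flux format, HEK293 cells expressing TRHR received test compound for 5 min before the agonist TRH (1 nM final). Dye loading lasted 2 h at 37 °C.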

Assay [9] has the same target. As to the kind of experiment: qHTS assay to identify small molecule agonists of the thyrotropin-releasing hormone receptor (TRHR) signaling pathway (AID 1346891; calls by dose curve; also: series mostly up to about 58 µM). Put shortly: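 Screening of agonists relied on calcium signalling in HEK293 cells expressing human TRHR: dye loading 2 h at 37 °C preceded compound addition and a 3-min fluorescence time course.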
The nature of assay [10]: Human pregnane X receptor (PXR) small molecule agonists, qHTS cell viability counter screen (AID 1346977). Also: nearly all actives have a fitted effect of over 50% in size. Put shortly: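 Tox21 qHTS format; PXR-Luc HepG2, 2,000/well, charcoal-stripped FBS 5%. Cpd exposure 24hr. Read: CellTiter-Fluor fluorescence, multiplexed with luciferase.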
The nature of assay [11]: Caspase-3/7 induction in CHO-K1 cells by small molecules, qHTS cell viability counter screen (AID 1346979). Also: nearly all actives have a fitted effect of over 35% in size. Put shortly: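 CellTiter-Fluor viability check, qHTS format: wild-type CHO-K1, 16hr compound treatment, 1hr reagent incubation, fluorescence read.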
The nature of assay [12]: Caspase-3/7 induction in CHO-K1 cells by small molecules, qHTS assay (AID 1346980). Also: nearly all actives have a fitted effect of over 15% in size. Put shortly: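 Luminescent Caspase-Glo 3/7 read (30min, room temperature) quantified apoptosis induction. Cells were wild-type CHO-K1, treated with compound for 17hr at 37 C and 5% CO2.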
A short description of assay [13]: Caspase-3/7 induction in HepG2 cells by small molecules, qHTS cell viability counter screen (AID 1346981). Also: series mostly up to about 92 µM; nearly all actives have a fitted effect of over 30% in size. Put shortly: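 Counter screen for cytotoxicity: HepG2 exposed 16 hr to compounds, then CellTiter-Fluor viability signal (fluorescence, 1 hr reagent incubation).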
Assay [14] has as its target Nuclear receptor subfamily 1 group I member 2 (Homo sapiens) (UniProt O75469). As to the kind of experiment: Human pregnane X receptor (PXR) small molecule agonists, qHTS assay (AID 1346982). Also: nearly all actives have a fitted effect of over 35% in size. Also: potency is read from the fitted curve at half-maximal effect. Put shortly: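 Luminescence (ONE-Glo, 30 min RT) after 24 hr compound exposure of PXR-Luc HepG2 cells; cells rested 5 hr post-plating in 5% charcoal-stripped FBS medium.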
For assay [15], the target named is Cytochrome P450 2D6 (Homo sapiens) (UniProt P10635). The assay can be described thus: Cytochrome P450 Family 2 Subfamily D Member 6 (CYP2D6) small molecule antagonists: luciferase reporter qHTS assay (AID 1671196). Also: series mostly up to about 120 µM; nearly all actives have a fitted effect of over 50% in size. Put shortly: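 Inhibition of CYP2D6 was gauged by loss of luminescence, since light produced tracks the luciferin generated from a proluciferin substrate. A 10 min room-temperature preincubation preceded 1 h NADPH-supported turnover.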

In assay [16] the target is Cytochrome P450 2C19 (Homo sapiens) (UniProt P33261). As to the kind of experiment: Cytochrome P450 Family 2 Subfamily C Member 19 (CYP2C19) small molecule antagonists: luciferase reporter qHTS assay (AID 1671197). Also: nearly all actives have a fitted effect of over 65% in size. Also: potency is read from the fitted curve at half-maximal effect. Put shortly: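 Enzyme-substrate mix with proluciferin substrate (P450-Glo CYP2C19 system) preincubated with compounds 10 min at room temperature; NADPH regeneration solution added, 37C for 1 h; detection reagent stops reaction, luminescence read after 20 min. Ketoconazole positive control.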

A short description of assay [17]: Caspase-3/7 induction in HepG2 cells by small molecules, qHTS assay (AID 1346978). Also: nearly all actives have a fitted effect of over 15% in size. Put shortly: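 Caspase-3/7 induction was measured by Caspase-Glo 3/7 luminescence (30 min, room temperature) after a 17 hr compound exposure of wild-type HepG2 cells seeded at 2,000 per well and pre-incubated 5 hr.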
Assay [18] deals with Nuclear receptor subfamily 1 group I member 2 (Rattus norvegicus) (UniProt Q9R1A7). As to the kind of experiment: Rat pregnane X receptor (rPXR) activation by small molecules, qHTS assay (AID 1346983). Also: nearly all actives have a fitted effect of over 20% in size. The note with it: rPXR luciferase reporter cells, One-Glo luminescence, 24 h; max activation: stronger effect = higher value. Put shortly: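 Luminescent readout (One-Glo luciferase, 30 min room temperature) followed 24 hr compound treatment at 37 C of rPXR cells plated 2,000 per well and preincubated 5hr; qHTS format with compounds delivered in DMSO.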
% is scaled to controls: 0 for no effect and ±100 for the full control effect.

Chain of Cytochrome P450 2C19 (Homo sapiens) (P33261 whole entry, looked up): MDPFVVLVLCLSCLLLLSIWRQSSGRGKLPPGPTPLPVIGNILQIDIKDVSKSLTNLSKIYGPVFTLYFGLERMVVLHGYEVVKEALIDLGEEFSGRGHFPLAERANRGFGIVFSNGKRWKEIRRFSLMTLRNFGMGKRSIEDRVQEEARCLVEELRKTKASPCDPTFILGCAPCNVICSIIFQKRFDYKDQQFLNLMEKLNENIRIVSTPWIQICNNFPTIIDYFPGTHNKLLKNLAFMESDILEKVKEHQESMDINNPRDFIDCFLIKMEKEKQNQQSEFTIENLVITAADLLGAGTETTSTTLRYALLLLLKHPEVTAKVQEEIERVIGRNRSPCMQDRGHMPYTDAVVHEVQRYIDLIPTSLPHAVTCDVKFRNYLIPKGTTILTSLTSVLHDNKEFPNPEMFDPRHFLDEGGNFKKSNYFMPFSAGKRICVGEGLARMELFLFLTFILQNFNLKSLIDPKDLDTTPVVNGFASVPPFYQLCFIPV
Chain of Thyrotropin-releasing hormone receptor (Homo sapiens) (P34981 whole entry, looked up): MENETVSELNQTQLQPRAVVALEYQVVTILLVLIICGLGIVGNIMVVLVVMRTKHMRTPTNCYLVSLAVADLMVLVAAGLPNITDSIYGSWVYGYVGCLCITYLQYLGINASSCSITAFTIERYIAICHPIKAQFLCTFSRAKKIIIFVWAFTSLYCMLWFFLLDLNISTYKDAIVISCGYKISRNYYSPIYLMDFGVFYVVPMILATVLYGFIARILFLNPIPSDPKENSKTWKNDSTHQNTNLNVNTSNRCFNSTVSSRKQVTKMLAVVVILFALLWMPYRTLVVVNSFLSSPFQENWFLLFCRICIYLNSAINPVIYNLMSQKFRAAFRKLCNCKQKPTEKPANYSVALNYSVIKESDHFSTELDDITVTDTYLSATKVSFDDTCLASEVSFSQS
Chain of Cytochrome P450 2D6 (Homo sapiens) (P10635 whole entry, looked up): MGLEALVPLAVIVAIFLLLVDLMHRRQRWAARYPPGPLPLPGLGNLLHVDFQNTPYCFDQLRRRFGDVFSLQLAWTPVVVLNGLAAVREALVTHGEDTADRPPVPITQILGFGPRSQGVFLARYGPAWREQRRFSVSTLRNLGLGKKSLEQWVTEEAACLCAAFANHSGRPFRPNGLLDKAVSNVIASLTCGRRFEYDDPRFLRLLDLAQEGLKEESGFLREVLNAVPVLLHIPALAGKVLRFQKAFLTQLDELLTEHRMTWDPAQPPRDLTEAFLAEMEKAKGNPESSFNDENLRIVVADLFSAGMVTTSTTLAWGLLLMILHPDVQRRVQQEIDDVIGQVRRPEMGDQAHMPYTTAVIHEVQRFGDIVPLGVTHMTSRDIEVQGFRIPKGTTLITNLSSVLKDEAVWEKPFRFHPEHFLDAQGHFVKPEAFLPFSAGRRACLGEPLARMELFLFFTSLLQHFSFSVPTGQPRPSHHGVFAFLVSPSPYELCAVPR
Chain of Progesterone receptor (Homo sapiens) (P06401 whole entry, looked up): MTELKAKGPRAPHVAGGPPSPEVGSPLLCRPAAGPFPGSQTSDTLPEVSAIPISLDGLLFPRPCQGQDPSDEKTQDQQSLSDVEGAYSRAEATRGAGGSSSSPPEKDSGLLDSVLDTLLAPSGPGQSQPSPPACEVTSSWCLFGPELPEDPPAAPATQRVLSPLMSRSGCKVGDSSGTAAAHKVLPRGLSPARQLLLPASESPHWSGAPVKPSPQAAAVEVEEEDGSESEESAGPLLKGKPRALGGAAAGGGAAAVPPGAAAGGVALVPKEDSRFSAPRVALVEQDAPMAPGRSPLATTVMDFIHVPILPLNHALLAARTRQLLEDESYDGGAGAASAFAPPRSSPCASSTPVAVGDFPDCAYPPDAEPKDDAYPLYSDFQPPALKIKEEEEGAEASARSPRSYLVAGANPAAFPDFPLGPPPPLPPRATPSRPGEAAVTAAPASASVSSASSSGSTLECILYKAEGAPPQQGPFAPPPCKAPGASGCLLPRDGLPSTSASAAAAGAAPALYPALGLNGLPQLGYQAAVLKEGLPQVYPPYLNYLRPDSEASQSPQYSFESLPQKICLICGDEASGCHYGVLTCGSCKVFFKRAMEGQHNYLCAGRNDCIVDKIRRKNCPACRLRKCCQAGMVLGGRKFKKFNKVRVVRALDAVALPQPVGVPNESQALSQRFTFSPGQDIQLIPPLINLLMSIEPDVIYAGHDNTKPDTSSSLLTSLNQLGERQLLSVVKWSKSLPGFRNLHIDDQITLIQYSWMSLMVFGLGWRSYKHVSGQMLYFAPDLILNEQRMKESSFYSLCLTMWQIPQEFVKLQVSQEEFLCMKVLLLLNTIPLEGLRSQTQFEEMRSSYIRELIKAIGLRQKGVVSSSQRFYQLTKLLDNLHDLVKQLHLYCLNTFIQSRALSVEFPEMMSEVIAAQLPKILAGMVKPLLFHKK
Chain of Nuclear receptor subfamily 1 group I member 2 (Homo sapiens) (O75469 whole entry, looked up): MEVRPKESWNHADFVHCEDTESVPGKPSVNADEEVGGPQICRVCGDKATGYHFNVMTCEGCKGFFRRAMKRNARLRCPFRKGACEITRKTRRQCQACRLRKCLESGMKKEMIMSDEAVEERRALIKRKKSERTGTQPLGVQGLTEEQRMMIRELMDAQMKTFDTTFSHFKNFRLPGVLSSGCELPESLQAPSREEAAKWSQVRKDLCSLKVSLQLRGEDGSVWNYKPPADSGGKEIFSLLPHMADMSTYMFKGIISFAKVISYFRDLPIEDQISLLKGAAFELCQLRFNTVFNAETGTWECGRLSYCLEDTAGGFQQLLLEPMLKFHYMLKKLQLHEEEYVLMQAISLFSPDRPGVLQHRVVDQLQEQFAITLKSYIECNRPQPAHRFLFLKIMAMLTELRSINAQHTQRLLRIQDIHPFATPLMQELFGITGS
Chain of Nuclear receptor subfamily 1 group I member 2 (Rattus norvegicus) (Q9R1A7 whole entry, looked up): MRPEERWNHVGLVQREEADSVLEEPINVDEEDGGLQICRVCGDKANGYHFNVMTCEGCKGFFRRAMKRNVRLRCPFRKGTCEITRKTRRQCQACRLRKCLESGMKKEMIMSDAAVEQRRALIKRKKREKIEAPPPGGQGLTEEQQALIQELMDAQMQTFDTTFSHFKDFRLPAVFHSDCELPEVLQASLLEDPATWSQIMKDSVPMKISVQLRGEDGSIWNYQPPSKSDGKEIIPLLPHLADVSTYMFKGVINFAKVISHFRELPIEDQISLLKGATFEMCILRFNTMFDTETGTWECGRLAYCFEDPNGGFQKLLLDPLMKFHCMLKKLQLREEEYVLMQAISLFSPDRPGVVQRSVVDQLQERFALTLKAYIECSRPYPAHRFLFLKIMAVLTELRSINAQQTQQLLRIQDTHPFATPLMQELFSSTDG

For `CC(C)(C)c1cc(CCC(=O)OCC(COC(=O)CCc2cc(C(C)(C)C)c(O)c(C(C)(C)C)c2)(COC(=O)CCc2cc(C(C)(C)C)c(O)c(C(C)(C)C)c2)COC(=O)CCc2cc(C(C)(C)C)c(O)c(C(C)(C)C)c2)cc(C(C)(C)C)c1O`, the compound was classed as inactive in assay [1], in [7] and in [8]. Besides, the Potency entry in assay [2], in assay [3], in assay [4], in assay [5], in [6] and in assay [9] was “inactive” each time. Besides, the Potency entry in assay [10], in assay [11], in [12], in assay [13], in [14] and in [15] was “inactive” in each case. Further, in assay [16], the Potency was 33.8 µM (active).

Regarding `Nc1cnn([C@@H]2O[C@H](CO)[C@@H](O)[C@H]2O)c(=O)n1`, the outcome in assay [1], in [7] and in [8] was inactive. In [2], the Potency is 19.4 µM (active). Also, the Potency entry in [3], in assay [4], in assay [5], in assay [6], in [9] and in assay [10] was “inactive” each time. Moreover, the Potency result in assay [12], in assay [13], in assay [14], in assay [15] and in [16] was “inactive” throughout.

Turning to `CC[C@H](C)[C@@H](C(=O)O)n1sc2ccccc2c1=O`, the call in assay [1], in assay [7], in assay [8] and in assay [17] was inactive. In addition, the Potency result in [2], in [4], in assay [5], in assay [6], in assay [9] and in assay [10] was “inactive” each time. The Potency result in assay [11], in assay [12], in assay [13], in assay [14] and in assay [15] was “inactive” each time. Further, in [3], the Potency is 30.6 µM (active).

With `O=C(O)/C=C/c1cnc[nH]1`, the outcome in assay [1], in assay [7] and in assay [8] was inactive. Further, the Potency result in assay [2], in assay [3], in [4], in assay [5], in [6] and in assay [9] was “inactive” in each case. The Potency result in [10], in assay [12], in [13] and in assay [14] was “inactive” throughout. Moreover, the Potency in [16] is 79.8 µM (active).

In the case of `CCCC[C@H]1CN(CC2CCOCC2)C(=O)OC12CCN(C1(C)CCN(C(=O)c3c(C)ncnc3C)CC1)CC2`, the result in [1], in [7], in assay [8] and in assay [17] was inactive. Besides, the Potency entry in assay [2], in [3], in assay [4], in assay [5], in [6] and in assay [9] was “inactive” in each case. Besides, the Potency result in [10], in [11], in assay [12], in assay [14], in [15] and in assay [16] was “inactive” each time.

In the case of `O=S1(=O)N=C(O)c2ccccc21`, the compound was classed as inactive in [1], in assay [7], in assay [8] and in [17]. The Potency result in [2], in [3], in [4], in [5], in [6] and in assay [9] was “inactive” each time. Further, the Potency entry in assay [10], in [11] and in assay [12] was “inactive” throughout.

As to `CCCCCCCCCCCCCCCC(=O)OC/C=C(C)/C=C/C=C(C)/C=C/C1=C(C)CCCC1(C)C`, the outcome in [1], in assay [7], in [8] and in [17] was inactive. For the same compound, the Potency entry in assay [2], in assay [3], in assay [4], in assay [5], in [6] and in assay [9] was “inactive” in each case. Further, the Potency entry in assay [10], in assay [11], in [12], in assay [13] and in assay [15] was “inactive” in each case. Also, the Potency in assay [14] is 24.3 µM (active); in assay [16], 39.9 µM (active).

With `CCCCOc1cc(C(=O)OCCN(CC)CC)ccc1N`, the compound was called inactive in [1], in assay [7], in assay [8] and in assay [17]. Also, the Potency result in [2], in assay [3], in assay [4], in [5], in assay [6] and in assay [9] was “inactive” each time. Besides, the Potency entry in assay [11], in assay [12] and in [13] was “inactive” in each case. In assay [18], the max activation was -4.73%.
